Results from PubChem BioAssay (EPA / NIEHS).
Activity calls are given as the source filed them. Rule for the calls: active = hit-call score of the fitted dose curve at least 0.9, where 1 is the maximum; inactive = score below 0.9.

Key:
[1] = CEETOX_H295R_CORTISOL: CeeTox H295R High-throughput Steroidogenesis Assay for Cortisol (AID 2283438); details: actives raise or lower the signal;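 note: cortisol secreted into medium quantified by LC-MS/MS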
Method in brief: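 Human adrenocortical H295R cells (passage ≤10) received test chemicals for 48 h after forskolin priming. Secreted cortisol was measured by LC-MS/MS.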

[2] = CEETOX_H295R_DOC: CeeTox H295R High-throughput Steroidogenesis Assay for DOC (AID 2283439); details: actives raise or lower the signal
Method in brief: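 Secreted DOC was quantified from H295R media by HPLC-MS/MS after 48 h chemical exposure following 48 h forskolin (10 uM) prestimulation. Values were fitted in both directions relative to DMSO, the negative control and baseline.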

[3] = CEETOX_H295R_PROG: CeeTox H295R High-throughput Steroidogenesis Assay for Progesterone (PROG) (AID 2283442); details: actives raise or lower the signal;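 for AC50: human H295R adrenal cells primed with 10 µM forskolin before dosing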
Method in brief: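 H295R human adrenal cells were prestimulated with 10 uM forskolin for 48 h, then exposed to test chemical (0.1% DMSO final) for 48 h. Medium progesterone was MTBE-extracted and quantified by HPLC-MS/MS, with bidirectional fitting against DMSO.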

[4] = read-out: Tumor necrosis factor receptor superfamily member 6 (Homo sapiens) (UniProt P25445); assay: LTEA_HepaRG_FAS: Life Technologies and Expression Analysis (LTEA) Assay for Fas cell surface death receptor (FAS) using HepaRG (AID 2283447); details: mRNA level, 48 h; actives raise or lower the signal
Method in brief: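 Differentiated HepaRG cells in serum-free induction medium were exposed 48 h to 8 half-log concentrations up to 100 uM in 0.5% DMSO, in duplicate. FAS mRNA was measured by qRT-PCR normalised to ACTB, GAPDH and POLR2A; bidirectional fit versus DMSO.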

[5] = read-out: Cyclin D2 (CCND2), CCND2 (gene 894); assay: LTEA_HepaRG_CCND2: Life Technologies and Expression Analysis (LTEA) Assay for Cyclin D2 (CCND2) using HepaRG (AID 2283449); details: mRNA level, 48 h; actives raise or lower the signal;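 note: CCND2 transcript measured by TaqMan qRT-PCR and normalised to three housekeeping genes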
Method in brief: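 Chemicals in 0.5% DMSO, eight half-log concentrations from 100 uM top, were applied in duplicate for 48 h to human HepaRG cells in serum-free induction medium. CCND2 mRNA by TaqMan qRT-PCR, normalised to ACTB/GAPDH/POLR2A; bidirectional fit versus DMSO.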

[6] = read-out: Cyclin Dependent Kinase Inhibitor 1A (CDKN1A), CDKN1A (gene 1026); assay: LTEA_HepaRG_CDKN1A: Life Technologies and Expression Analysis (LTEA) Assay for Cyclin Dependent Kinase Inhibitor 1A (CDKN1A) using HepaRG (AID 2283450); details: mRNA level, 48 h; actives raise or lower the signal
Method in brief: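 Differentiated human HepaRG cells, pre-cultured 48 h, were exposed in duplicate for 48 h in serum-free induction medium to eight half-log concentrations up to 100 uM (0.5% DMSO). CDKN1A mRNA was measured by qRT-PCR, normalized to ACTB/GAPDH/POLR2A, bidirectionally fitted versus DMSO.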

[7] = read-out: catalase (CAT), CAT (gene 847); assay: LTEA_HepaRG_CAT: Life Technologies and Expression Analysis (LTEA) Assay for catalase (CAT) using HepaRG (AID 2283452); details: mRNA level, 48 h; actives raise or lower the signal;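 for AC50: TaqMan qRT-PCR signal normalized to ACTB GAPDH and POLR2A housekeeping genes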
Method in brief: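 HepaRG cells in serum-free induction medium, 0.5% DMSO vehicle, exposed 48 h in duplicate over 8 half-log concentrations from 100 uM. CAT mRNA measured by qRT-PCR, normalized to ACTB, GAPDH, POLR2A; bidirectional fit versus DMSO.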

[8] = read-out: flavin-containing dimethylaniline monooxygenases 3 (FMO3), FMO3 (gene 2328); assay: LTEA_HepaRG_FMO3: Life Technologies and Expression Analysis (LTEA) Assay for flavin-containing dimethylaniline monooxygenases 3 (FMO3) using HepaRG (AID 2283453); details: mRNA level, 48 h; actives raise or lower the signal;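 for AC50: FMO3 transcript by TaqMan qRT-PCR normalized to ACTB GAPDH and POLR2A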
Method in brief: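 HepaRG, 48 h exposure, 8-pt half-log series from 100 uM, 0.5% DMSO vehicle, duplicates; FMO3 transcript by Fluidigm TaqMan qRT-PCR, housekeeping-normalized; gain/loss fit vs DMSO.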

[9] = CEETOX_H295R_ESTRADIOL: CeeTox H295R High-throughput Steroidogenesis Assay for Estradiol (AID 2283440); details: actives raise or lower the signal;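 note: estradiol secreted into medium quantified by LC-MS/MS after dansyl derivatisation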
Procedure: CEETOX_H295R is a cell-based, multiplexed-readout assay that uses H295R, a human adrenal gland cell line, with measurements taken at 48 hours after chemical dosing in a 96-well plate.CEETOX_H295R_ESTRADIOL is one of 23 assay component(s) measured or calculated from the CEETOX_H295R assay. It is designed to make measurements of hormone induction, a form of inducible reporter, as detected with absorbance signals by HPLC-MS-MS technology.Data from the assay component CEETOX_H295R_ESTRADIOL was analyzed into 1 assay endpoint. This assay endpoint, CEETOX_H295R_ESTRADIOL, was analyzed with bidirectional fitting relative to DMSO as the negative control and baseline of activity. […] To generalize the intended target to other relatable targets, this assay endpoint is annotated to the steroid hormone intended target family, where the subfamily is estrogens.
Cell culture and media preparation procedures were conducted in accordance with OECD Test No. 456 guidelines, with minor modifications. H295R cells (ATCC CRL-2128) were expanded for 5 passages and frozen in batches in liquid nitrogen. Prior to the steroidogenesis assay, H295R cells were thawed and passed at least 4 times. The maximum passage was 10. Cells were maintained in a 1:1 mixture of DMEM/F12 supplemented with 5ml/L ITS+ Premix (BD Bioscience) and 12.5 ml/L Nu-Serum (BD Bioscience). After seeding cells into 96-well plates at 50-60% confluency, cells were allowed to adhere overnight. Prior to chemical testing, culture medium was replaced with 175 uL medium containing 10 uM forskolin to stimulate steroidogenesis for 48 hours. Following prestimulation, forskolin medium was replaced with medium containing test chemical solubilized in DMSO (ensuring a final concentration of 0.1% DMSO). Test chemicals were incubated for 48 hours, then the medium was removed and split into 2 vials containing approximately 75uL each, and stored at -80 C prior to hormone analysis. For steroid quantification, media samples were shipped to OpAns, LLC (Durham, NC) on dry ice, and samples were thawed to room temperature prior to liquid-liquid extraction. Steroid hormones were extracted from media samples using methyl tertbutyl ether (MTBE). An extra derivatization with dansyl chloride was included for estrogen (estrone and estradiol) detection only. Steroid hormones were separated by HPLC, eluted using a reverse phase C18 gradient with electrospray positive ionization, followed by quantification by tandem mass spectrometry (MS/MS). Data were acquired on a MassHunter Workstation Acquisition version B03.01 (Agilent Technologies, Inc.) and processed using MassHunter Quantitative Analysis for QQQ. Accuracy was determined for each hormone analyte from 3 standards to determine upper and lower limits of quantification (ULOQ and LLOQ, respectively) using a 7-point standard curve. Precision and accuracy of the extraction and quantification methods were calculated as the percent relative standard deviation (%RSD) of the spiked standards and percent spiked standard recovered, respectively. […] Test medium was removed following chemical exposure, and cell viability was evaluated in the same wells by MTT. MTT procedures were as follows: after removal of test medium, 500 uL of 0.5 mg/ml of 3-[4,5-dimethylthiazol-2-y]2,5-diphenyltetrazoliumbromide solution was added to the cells. Following a 4-hour incubation at 37 C and 5% CO2 to allow formazan-crystal formation, the MTT solution was removed and blue formazan salt crystals were solubilized using 500uL anhydrous isopropanol with shaking for 20 minutes. Absorbance was read at 570 and 650nm using a Packard Fusion microplate reader. Background correction of absorbance units was used to determine percent change relative to controls. […] When a test chemical reduced cell viability to 20% - 70%, the test chemical was diluted 10-fold and re-evaluated, but if cell viability was <20%, then the test chemical was diluted 100-fold and re-evaluated. […]

[10] = CEETOX_H295R_ESTRONE: CeeTox H295R High-throughput Steroidogenesis Assay for Estrone (AID 2283441); details: actives raise or lower the signal;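 note: estrone secreted into medium measured by LC-MS/MS after dansyl derivatization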
Method in brief: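 H295R cells; 48 h forskolin (10 uM) prestimulation; 48 h compound exposure, 0.1% DMSO final. Medium estrone: MTBE extraction, dansyl derivatization, HPLC-MS/MS. Bidirectional fit vs DMSO.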

Measured: AC50

C[C@]12CC[C@@H]3c4ccc(O)cc4CC[C@H]3[C@@H]1C[C@@H](O)[C@@H]2O
active: [2] 25.8 µM
inactive: [1] | [3]

CCCCc1oc2ccccc2c1C(=O)c1cc(I)c(OCCN(CC)CC)c(I)c1
active: [4] 66.6 µM | [6] 68.3 µM | [7] 37.8 µM | [8] 48.6 µM
inactive: [5]

O=C(CCCN1CCC(O)(c2ccc(Cl)cc2)CC1)c1ccc(F)cc1
inactive: [1] | [2]
active: [4] 85.8 µM | [6] 79.9 µM | [7] 68.4 µM | [8] 73.7 µM

CCC(C)c1ccccc1O (stereo not given)
inactive: [4] | [5] | [6] | [7] | [8]

Cc1[nH]nc2c1N=C(c1ccccc1Cl)c1cc([N+](=O)[O-])ccc1N2
inactive: [5] | [6]
active: [4] 4.11 µM | [7] 16.1 µM | [8] 9.1 µM

COc1cc([N+](=O)[O-])ccc1N
active: [2] 23.8 µM | [3] 24.2 µM
inactive: [1] | [9] | [10]

Clc1ccc(Nc2nnc(Cc3ccncc3)c3ccccc23)cc1
inactive: [2] | [3]
active: [1] 3.2 µM | [9] 2.39 µM | [10] 4.2 µM

Cc1cccc2c1ccc1ccccc12
inactive: [1] | [2] | [9] | [10] | [3]

CCCCC(CC)C(=O)O (stereo not given)
inactive: [4] | [6] | [7]

CS(=O)(=O)c1ccc([C@@H](CC2CCCC2)C(=O)Nc2cnccn2)cc1Cl
active: [6] 50 µM | [7] 83.3 µM | [8] 78.6 µM
inactive: [4]

CCCCCCCCCCCCCCC
inactive: [4] | [5] | [6] | [7] | [8]

CCCCCc1ccc(O)cc1
inactive: [1] | [2] | [9] | [10] | [3]

O=C1NS(=O)(=O)c2ccccc21
inactive: [4] | [6] | [7] | [8]

CC(=O)Nc1ccc(O)cc1
inactive: [4] | [5] | [6] | [7] | [8]

CCCCCC(C)OC(=O)COc1ccc(Cl)c2cccnc12 (stereo not given)
active: [1] 34.9 µM
inactive: [2] | [3]

CN(Cc1cnc2nc(N)nc(N)c2n1)c1ccc(C(=O)N[C@@H](CCC(=O)O)C(=O)O)cc1
inactive: [4] | [5] | [6] | [7] | [8]

CC(C)(C)c1ccc(O)c(O)c1
inactive: [2]
active: [1] 50 µM | [3] 32.3 µM

COc1cccc(O)c1
inactive: [1] | [2] | [3]

CC(C)CCOCCC(C)C
inactive: [1] | [2] | [9] | [10] | [3]

CC(C)(c1ccc(Oc2ccc(N)cc2)cc1)c1ccc(Oc2ccc(N)cc2)cc1
active: [1] 0.401 µM | [2] 0.2 µM | [3] 0.134 µM
inactive: [9] | [10]

N=C(N)c1ccc(OCCCCCOc2ccc(C(=N)N)cc2)cc1
inactive: [5]
active: [4] 4.23 µM | [6] 10.1 µM | [7] 6.7 µM | [8] 6.68 µM

O=C(c1ccccc1)c1ccccc1
inactive: [4] | [5] | [6] | [7] | [8]

CCCCCCCCCCCCOS(=O)(=O)O
inactive: [4] | [5] | [6]
active: [8] 85.6 µM

c1cc[nH]c1
inactive: [1] | [2] | [3]

Oc1cc2ccccc2cc1O
inactive: [1] | [2] | [9] | [10] | [3]

CCCCC=O
inactive: [4] | [5] | [6] | [7] | [8]

O=C(NCc1ncc(C(F)(F)F)cc1Cl)c1c(Cl)cccc1Cl
inactive: [1] | [2] | [9] | [10]
active: [3] 7.48 µM

CN(C)CCOC(c1ccccc1)c1ccccc1
inactive: [4] | [6] | [7] | [8]

OCC(CO)(CBr)CBr
inactive: [4] | [5] | [6] | [7] | [8]
